Reference: PubChem BioAssay AID504406 (Broad Institute, 2011)
Hit rate of the full screen: of about 320,000 compounds, about 190 (0.059%) were called active. This is one part of a sample in which actives are shown more often than they occur. No stated cut-off is given here; in the data, active means inhibition above about 10% (passing the limit was not always enough); inconclusive means no clear call, values can overlap the other calls.

biological target: UDP-galactopyranose mutase (Mycobacterium tuberculosis (strain ATCC 25618 / H37Rv)) (UniProt P9WIQ1); test: M. tuberculosis UGM enzyme inhibitors, primary screen, biochemical, fluorescence polarization, single point (AID 504406); settings: purified UGM, fluorescence polarization probe displacement; at 10 µM; hits give high values
Sequence (P9WIQ1 whole entry, looked up): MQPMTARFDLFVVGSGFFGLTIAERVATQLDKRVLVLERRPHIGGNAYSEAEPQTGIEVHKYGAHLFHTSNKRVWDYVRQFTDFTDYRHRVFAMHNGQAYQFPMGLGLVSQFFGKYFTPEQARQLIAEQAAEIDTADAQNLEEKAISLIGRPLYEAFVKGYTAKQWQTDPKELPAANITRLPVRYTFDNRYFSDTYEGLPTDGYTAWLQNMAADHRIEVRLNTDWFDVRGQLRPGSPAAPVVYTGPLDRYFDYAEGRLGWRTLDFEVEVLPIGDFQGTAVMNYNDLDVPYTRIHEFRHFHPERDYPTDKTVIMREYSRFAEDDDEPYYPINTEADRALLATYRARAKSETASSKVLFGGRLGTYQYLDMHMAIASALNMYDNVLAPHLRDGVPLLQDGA

Row | SMILES | inhibition
1 | O=c1c2cc(-c3ccccc3)sc2nc2n1N=C(c1cccs1)CS2 | 0.0849% (inactive)
2 | COc1ccc(CNC(=O)C(=O)NCC2OCCN2C(=O)c2ccc(OC)cc2)cc1 (stereo not drawn) | -1.77% (inactive)
3 | COc1ccc(S(=O)(=O)N2CCN(C(=O)c3cc(C)oc3C)CC2)cc1 | -0.865% (inactive)
4 | CCOC(=O)c1ccc(NC(=S)N2CCN(c3ccccn3)CC2)cc1 | 0.665% (inactive)
5 | COc1ccc(CNS(=O)(=O)c2ccc(NC(=O)N3CCCCC3)cc2)cc1 | 0.444% (inactive)
6 | C=CC[C@@H](CC(=O)NCCO)C(=O)N[C@H](C)COC(=O)[C@@H](CC=C)CC(=O)OC(C)(C)C | -0.634% (inactive)
7 | CC(C)CCNc1nc(N2CCCC2)c2c(c1C#N)CCN(C)C2 | 3.98% (inactive)
8 | CCc1ccc2c(c1)C1(NN=C(c3ccccc3)S1)C(=O)N2 (stereo not drawn) | 1.69% (inactive)
9 | N#CC1=C(N)C(C#N)(C#N)[C@H](c2ccsc2)[C@H]2COCC=C12 | 0.548% (inactive)
10 | COc1cccc(-c2ccc3c(c2)S(=O)(=O)c2cccc(C(=O)O)c2C3=O)c1OC | -0.479% (inactive)
11 | CCCCN(CC)CCNC(=O)CCNC(=O)Cn1ccc2ccccc2c1=O | 0.375% (inactive)
12 | O=C(NNC1=NCCC1)c1cccc(S(=O)(=O)N2CCCCC2)c1 | 2.86% (inactive)
13 | C(=C\c1ccccc1)/CSc1nnc(-c2cccnc2)n1Cc1ccco1 | 1.26% (inactive)
14 | O=C(COC(=O)CCCSc1nc2ccccc2[nH]1)Nc1ccc(Oc2ccccc2)cc1 | -1.64% (inactive)
15 | C/C=C/c1ccc(OCC(O)CN2CCCCCCC2)c(OC)c1 (stereo not drawn) | -2.18% (inactive)
16 | FC(F)(F)c1cc(-c2ccco2)nc(NCc2ccc(Cl)cc2)n1 | -0.748% (inactive)
17 | Cc1ccc(S(=O)(=O)N(CC(=O)N/N=C/c2ccc(F)cc2)c2cccc3cccnc23)cc1 | 1.31% (inactive)
18 | O=C(CCCN1CCc2[nH]c3ccc(F)cc3c2C1)c1ccc(F)cc1 | -0.464% (inactive)
19 | CCOCCN(C=O)c1cccc(OC)c1 | -2.42% (inactive)
20 | O=C(O)c1ccc(F)c(S(=O)(=O)Nc2ccccc2)c1 | 2.67% (inactive)
21 | Cc1c(Cl)cccc1NC(=O)CCC(=O)N/N=C/c1ccco1 | 2.71% (inactive)
22 | COc1ccc2c(c1)c(=O)c(C(=O)c1ccc(Cl)cc1)cn2CC(=O)Nc1ccc(F)cc1 | -1.48% (inactive)
23 | COc1ccc([N+](=O)[O-])cc1N(CC(=O)Nc1ccccc1C(=O)N1CCOCC1)S(C)(=O)=O | -1.48% (inactive)
24 | CCOc1c(Nc2cccc(Cl)c2)c(=O)c1=O | 1.65% (inactive)
25 | Cc1ccc(-c2nn(-c3cccc(F)c3)cc2CNCCc2ccncc2)o1 | -3.08% (inactive)
26 | NS(=O)(=O)c1ccc(NC(=O)COC(=O)C2(c3ccc(F)cc3)CCCC2)cc1 | -2.39% (inactive)
27 | CCOC(=O)C1(Cc2cccc(OC)c2)CCCN(C(=O)CCSC)C1 (stereo not drawn) | 1.34% (inactive)
28 | COc1ccccc1NC(=O)C(C)OC(=O)c1ccc(-n2cnnn2)cc1 (stereo not drawn) | -1.34% (inactive)
